Screening data (PubChem)
14-3-3 Bad PPI: disrupts binding of bovine 14-3-3 zeta to phospho-Bad peptide; inhibition, % at 21.7 µM; AID 781; P63103; TR-FRET 14-3-3zeta/Dy647-pBad peptide displacement, 1 h; 220,000 tested, 0.71% active;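 active = inhibition above about 70%, limit read from the data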;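 also: 0% = full 14-3-3 plus peptide FRET controls and 100% = background without 14-3-3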
Target sequence (P63103 whole entry, looked up): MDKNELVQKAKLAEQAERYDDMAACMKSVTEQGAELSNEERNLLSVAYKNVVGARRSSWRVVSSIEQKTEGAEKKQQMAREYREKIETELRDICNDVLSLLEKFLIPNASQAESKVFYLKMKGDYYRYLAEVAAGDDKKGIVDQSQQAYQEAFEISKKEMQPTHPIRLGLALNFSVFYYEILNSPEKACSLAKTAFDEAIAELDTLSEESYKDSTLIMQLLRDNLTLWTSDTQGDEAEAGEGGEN
p47phox inh: p47phox (human) inhibition | 220,000 tested, 0.53% active | AID 1274 | p47phox/p22phox peptide binding, fluorescence polarization, 2 h | P14598 | inhibition, % at 24.7 µM;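 active = inhibition above about 30%, limit read from the data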;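 also: 0% = p47phox with labelled peptide and 100% = labelled peptide alone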
Mcl1 Bid PPI: Mcl-1/Bid interaction inhibition. Q07820. TR-FRET Mcl-1/Bid-Dy647 peptide binding, 1536-well. inhibition, % at 21.7 µM. 220,000 tested, 0.97% active. AID 1021;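 active = compounds that cut the binding signal by more than half at the single screening dose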;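 also: His-tagged Mcl-1 with europium anti-His antibody binding Bid BH3 peptide; 0% = Mcl-1 plus peptide wells and 100% = peptide-only wells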
Mcl1-Noxa inh: disrupts binding of human Mcl-1 to Noxa peptide; TR-FRET Mcl-1/Noxa peptide binding, 2 h; Q07820; 220,000 tested, 1.5% active; inhibition, % at 21.7 µM;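 active = compounds that cut the protein-peptide binding signal by more than 50% relative to plate controls in a single-dose test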;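 also: His-tagged Mcl-1 with rhodamine Noxa BH3 peptide and terbium anti-His antibody; 0% = Mcl-1 plus Noxa peptide wells and 100% = peptide-only wells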
Mcl-1 Bim block: human Bim-Mcl-1 interaction inhibition; inhibition, % at 10 µM; Bead-based flow cytometry, Bim peptide-Mcl-1 binding; 190,000 tested, 0.1% active; Q07820; in the data active = inhibition above about 40%;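 also: 0% = no compound tracer wells and 100% = peptide blocker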
An asterisk follows results filed as active; · = no result given. Shown are actives, neighbours in structure and some others; about 3.2% of the full set was active somewhere.

SMILES	14-3-3 Bad PPI	p47phox inh	Mcl1 Bid PPI	Mcl1-Noxa inh	Mcl-1 Bim block
CC1(C)CC(=O)C2=C(C1)Nc1cc3c(cc1C2c1ccc2c(c1)OCO2)OCO3 (centres undefined)	0	59*	-29	12	-2
COCCn1cnnc1SCC(=O)Nc1cccc(S(=O)(=O)N2CCCCCC2)c1	22	-6	54*	2	-1
CCOc1ccc(NC(=O)C(c2ccccn2)N(C(=O)CCl)c2ccc(OCC)cc2)cc1 (centres undefined)	-9	-3	-20	4	-4
Cc1cccc2c(N=O)c(O)[nH]c12	6	-26	-50	55*	·
CC1(C)CC(NC(=O)COc2ccc([N+](=O)[O-])cc2)CC(C)(C)N1	-3	-4	-12	22	68*
CS/C(Nc1cc(Cl)ccc1Cl)=C(/C#N)C(=O)c1ccco1	13	-6	7	45	·
O=C(COC(=O)Cn1cnc2ccccc21)Nc1cc(S(=O)(=O)N2CCOCC2)ccc1Cl	0	-8	3	0	·
CCC(C)N1CCN(C(=O)c2cccs2)CC1 (centres undefined)	70*	-15	41	30	-3
O=C(Nc1ccccc1Cl)C1CCCN(S(=O)(=O)c2ccc(F)cc2)C1 (centres undefined)	77*	-2	-15	10	0
CCCCOc1ccc(C(=O)NCc2ccccn2)cc1	-6	38*	-18	-11	0
CC(=O)c1ccc2c(c1)C1C=CCC1C(c1ccncc1)N2 (centres undefined)	-6	1	-37	51*	6
COc1ccc(/C=C2/SC(=O)N(CCC(=O)Nc3ccc(S(=O)(=O)Nc4nccs4)cc3)C2=O)cc1	-6	-5	42	96*	-8
COc1cc(NCCCCCCCN)c2ncccc2c1	10	34*	-23	32	22
O=C(NCc1nnc(SCC(=O)N2CCCC2)o1)c1c(F)cccc1Cl	2	-14	-6	-3	-4
O=C1c2ccccc2C(=O)N1OS(=O)(=O)c1ccccc1	14	-7	-10	28	-11
Oc1ccc(Cl)cc1/C=C/c1ccc2cccc(O)c2n1	-5	-21	-38	46	-1
O=C1C2C3C=CC(C2C(=O)N1c1cccc(O)c1)C1C2C(=O)N(c4cccc(O)c4)C(=O)C2C31 (centres undefined)	-10	-8	-23	94*	-5
CC(=O)Nc1nc(-c2ccc([N+](=O)[O-])cc2)cs1	-4	-1	-2	22	-21
CC1CN(Cc2ccccc2Cl)CC(C)O1 (centres undefined)	59	2	51*	33	-3
Cc1cc(C)cc(N2C(=O)CCN(Cc3ccccc3)C2=O)c1	0	-2	-13	-23	·
COc1ccc(OC)c(NC(=O)c2ccc(-c3cccs3)cc2)c1	17	-5	-8	34	-3
Cc1cc([N+](=O)[O-])nn1CCCC(=O)NCc1ccccc1	-8	-10	-10	0	-4
O=c1c(Cl)c(N/N=C/c2ccc(Br)cc2)cnn1-c1ccccc1	61	6	63*	52*	-3
CCCCC(=O)Nc1nn(CC(C)C)c2nc3ccccc3cc12	82*	-16	2	17	-1
O=C(Nc1ccc2oc(-c3cccnc3)nc2c1)c1ccc2c(c1)OCCO2	81*	-11	41	53*	11
SMILES	14-3-3 Bad PPI	p47phox inh	Mcl1 Bid PPI	Mcl1-Noxa inh	Mcl-1 Bim block
Cc1oc(-c2ccc(Cl)cc2)[n+]([O-])c1C	84*	9	-17	6	0
C/C(=N/OC(=O)c1ccc(C(F)(F)F)cc1)c1oc(C)nc1C	-2	-8	-28	-18	·
Cc1ccc(S(=O)(=O)N2CCC(C(=O)O)CC2)cc1	-13	6	-10	-7	-5
CS(=O)(=O)c1ccc(C(=O)Nc2ccc(N3CCOCC3)cc2)c(Cl)c1	-9	1	-40	12	-1
CCCOc1ncnc2c1[nH]c1ccccc12	-4	-13	-18	86*	0
O=c1[nH]c2cc3ccccc3cc2nc1C(F)(F)F	-15	-12	-3	3	0
CCOC(=O)c1c(C)nc(C)c(C(=O)OCC)c1-c1ccccc1	11	-12	-18	-1	11
O=C(CNS(=O)(=O)c1ccccc1)NCC(=O)OCc1ccc(C(=O)c2ccccc2)cc1	-15	-3	-8	15	-4
Cc1cccc(NC(=O)CN2C(=O)N/C(=C/c3cc(C)n(-c4ccncc4)c3C)C2=O)c1	24	46*	81*	37	-3
CCOC(=O)COc1cc2oc(=O)cc(C)c2cc1[N+](=O)[O-]	-13	10	-23	3	0
CCCNC(=O)/C=C/C(=O)O	20	-6	-18	14	-2
